Results from PubChem BioAssay AID720517 (National Center for Advancing Translational Sciences (NCATS), 2013).
Results filed as inconclusive are left out. Entries that show only a call come without a potency. Active and inactive are the calls of the source. The call rests on the fitted dose curve; in most records, active means well fitted activation curve with a large enough effect; inconclusive means small, poorly fitted or top-dose-only effect; inactive means flat fitted curve, though single readings scatter.

Test: qHTS for Inhibitors of Cell Surface uPA Generation: FP59 Counterscreen for Cherry-picked Compounds
Settings: FP59 anthrax toxin cytotoxicity counterscreen, cells; series mostly up to 115 µM

Which Potency does the source give for CCc1nccn1CCC(=O)N1CCc2c([nH]c3ccccc23)C1CC(C)C (stereo unspecified) here?
Its Potency is “inactive”.

Which Potency does the source give for Cc1noc(C)c1CSCC(=O)Nc1cc(Cl)ccc1N1CCCCC1 here?
Its Potency is “inactive”.

Which Potency does the source give for CCOC(=O)[C@H]1[C@H]2COc3ccc(Br)cc3[C@@H]2N2C(=O)c3c(C)cc(C)cc3NC(=O)[C@@]12C here?
Its Potency is “inactive”.

With Cc1cccc(C(=O)NCC(=O)OCC(=O)NC2CCCCCCC2)c1 as the compound, how does the Potency read?
The Potency was “inactive”.

For CN(CC(=O)NCc1ccco1)CC(=O)Nc1c(Cl)cccc1Cl, which Potency is on record?
Its Potency is “inactive”.

Which Potency does the source give for CCCCOc1ccc(S(=O)(=O)N2CCCCC2)cc1 here?
The Potency was “inactive”.

Which Potency does the source give for COc1ccc(OC)c(S(=O)(=O)N2CCN(Cc3ccccc3)CC2)c1 here?
Its Potency is “inactive”.

With CC(C)(C)n1ncc2c(=O)n(Cc3ccc(Cl)cc3)cnc21 as the compound, how does the Potency read?
The Potency was “inactive”.

For CCC(C)C(NC(=O)c1ccccc1)C(=O)Nc1ccc(S(=O)(=O)Nc2cc(C)nc(C)n2)cc1 (stereo unspecified), which Potency is on record?
The Potency was “inactive”.

With Cc1c(C(=O)N(Cc2ccccc2Cl)C2CCS(=O)(=O)C2)oc2ccccc12 (stereo unspecified) as the compound, how does the Potency read?
The Potency was “inactive”.

With COc1ccc(NC(=O)Nc2nnc(N3CCCCC3C)s2)cc1OC (stereo unspecified) as the compound, how does the Potency read?
Its Potency is “inactive”.

With CCOC(=O)Oc1c(OC)cc(C(=O)O[C@@H]2C[C@@H]3CN4CCc5c([nH]c6cc(OC)ccc56)[C@H]4C[C@@H]3[C@H](C(=O)OC)[C@H]2OC)cc1OC as the compound, how does the Potency read?
Its Potency is “inactive”.

For Cc1nc2nc(C)c(NS(=O)(=O)c3ccc(Cl)cc3)c(=O)n2[nH]1, which Potency is on record?
The Potency was “inactive”.

For NC(=O)c1cc2ccncc2c2ccccc12, which Potency is on record?
Its Potency is “inactive”.

With O=C(CNC(=O)c1ccc(Br)o1)NNC(=O)c1ccccc1 as the compound, how does the Potency read?
The Potency was “inactive”.

Which Potency does the source give for COc1ccc(CNC(=O)C2CCC(CNS(=O)(=O)c3ccc(C)cc3)CC2)cc1 (stereo unspecified) here?
Its Potency is “inactive”.
